Screens as filed in PubChem.
E coli RNAP: blocks E. coli RNA polymerase transcription; fluorescence transcription assay; inhibition, %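 (tested at 10 µM)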; hit rate 0.2% among 62,000; in the data active means inhibition above about 20%;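 further: 0% = enzyme without compound and 100% = no enzyme blank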
Target sequence (P0A8V2 whole entry, looked up): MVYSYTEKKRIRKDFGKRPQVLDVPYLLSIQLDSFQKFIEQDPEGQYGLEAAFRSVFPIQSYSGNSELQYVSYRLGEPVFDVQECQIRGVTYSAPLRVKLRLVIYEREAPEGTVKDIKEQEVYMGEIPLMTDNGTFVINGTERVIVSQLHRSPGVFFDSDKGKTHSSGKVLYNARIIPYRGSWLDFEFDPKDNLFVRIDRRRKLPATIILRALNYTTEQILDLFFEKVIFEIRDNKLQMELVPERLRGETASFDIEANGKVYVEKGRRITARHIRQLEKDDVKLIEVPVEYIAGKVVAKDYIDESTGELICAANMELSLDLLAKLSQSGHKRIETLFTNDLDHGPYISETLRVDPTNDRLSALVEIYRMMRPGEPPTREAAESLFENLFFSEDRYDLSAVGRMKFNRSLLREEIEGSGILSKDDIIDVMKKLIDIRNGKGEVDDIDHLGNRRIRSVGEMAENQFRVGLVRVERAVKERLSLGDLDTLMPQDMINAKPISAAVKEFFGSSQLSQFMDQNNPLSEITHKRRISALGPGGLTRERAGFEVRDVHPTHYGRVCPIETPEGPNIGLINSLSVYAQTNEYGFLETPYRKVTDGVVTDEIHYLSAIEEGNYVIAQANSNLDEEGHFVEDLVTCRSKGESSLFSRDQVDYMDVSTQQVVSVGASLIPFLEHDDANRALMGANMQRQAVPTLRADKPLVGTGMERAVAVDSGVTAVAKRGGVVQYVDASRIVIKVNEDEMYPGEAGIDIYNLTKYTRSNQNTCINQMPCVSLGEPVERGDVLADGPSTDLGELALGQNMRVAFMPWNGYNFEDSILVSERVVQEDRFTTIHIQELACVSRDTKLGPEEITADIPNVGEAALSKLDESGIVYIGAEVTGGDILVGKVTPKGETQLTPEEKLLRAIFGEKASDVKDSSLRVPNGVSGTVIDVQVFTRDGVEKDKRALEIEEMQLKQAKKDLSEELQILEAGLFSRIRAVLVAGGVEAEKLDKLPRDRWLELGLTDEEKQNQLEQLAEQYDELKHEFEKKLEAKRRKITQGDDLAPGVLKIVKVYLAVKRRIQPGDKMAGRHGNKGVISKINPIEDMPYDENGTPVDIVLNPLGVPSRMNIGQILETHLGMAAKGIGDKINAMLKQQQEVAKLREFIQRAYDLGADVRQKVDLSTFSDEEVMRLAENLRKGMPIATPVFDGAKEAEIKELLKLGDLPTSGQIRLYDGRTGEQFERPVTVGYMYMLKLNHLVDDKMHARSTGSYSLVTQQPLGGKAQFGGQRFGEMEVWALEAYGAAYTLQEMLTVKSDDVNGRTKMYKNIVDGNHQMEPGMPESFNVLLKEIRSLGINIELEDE
TNAP act mid DEA: activators of human TNAP at intermediate phosphate acceptor; P05186; purified TNAP, CDP-star luminescence, 100 mM DEA, 30 min; active compounds read high; scale: 0 levamisole-inhibited, 1 vehicle-only enzyme; activation factor at 20 µM; 64,000 tested, under 10 active; AID 813;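 active means activation factor of at least 2 at 20 µM, relative to controls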
PLAP activator: activators of human placental alkaline phosphatase; P05187; purified PLAP enzyme, luminescent substrate read-out; active compounds read high; activation fold at 20 µM; hit rate 1.2% among 96,000; in the data active means activation fold above about 2
An asterisk follows results filed as active. The entries come from a sample that favours hits as a whole.

What do the screens show for `CCN1CCN(Cc2cccc(Oc3ccccc3)c2)CC1`?
PLAP activator: 2.2*

What do the screens show for `CCOC(=O)c1ccc(COC(=O)c2cc3ccccc3oc2=O)o1`?
E coli RNAP: 10.7; TNAP act mid DEA: 0.9; PLAP activator: 0.8

What do the screens show for `COc1ccccc1NC(=S)NNC(=O)c1cc(C)n(C)n1`?
PLAP activator: 2.8*

What do the screens show for `CCCn1c(SCC(=O)c2cc(C)c(C)cc2C)n[nH]c1=O`?
PLAP activator: 2.2*

Results for NS(=O)(=O)c1ccc(CCNC2CC(=O)N(CCc3ccccc3)C2=O)cc1 (configuration not stated) ?
E coli RNAP: 10.6; TNAP act mid DEA: 1; PLAP activator: 0.9

What do the screens show for `CCOC(=O)c1c(NC(=O)COC(=O)c2c(C)noc2C)sc2c1CCC2`?
E coli RNAP: 4.1; TNAP act mid DEA: 0.9

What do the screens show for `N/C(=N\c1nc2c(c(=O)[nH]1)CCCC2)Nc1ccccc1Sc1ccccc1`?
PLAP activator: 2*

Results for CC1=CC(C)C2(CO)COC(c3ccccc3O)C1C2C (configuration not stated) ?
PLAP activator: 1.4

How did CC(=O)C(C(C)=O)c1c(Cl)c(O)c(O)c2c(C(=O)c3ccccc3)coc12 do in these assays?
E coli RNAP: 32.3*; TNAP act mid DEA: 0.8; PLAP activator: 1.4

Results for Cc1ccccc1-n1c(SC/C(O)=C(\C#N)c2nc3ccccc3[nH]2)nnc1-c1ccncc1 ?
E coli RNAP: 7.1; TNAP act mid DEA: 1; PLAP activator: 1.8

What do the screens show for `O=C(O)CCCNCc1ccccc1F`?
E coli RNAP: 9.2; TNAP act mid DEA: 0.9; PLAP activator: 1

How did Cc1ccccc1CN(c1ccc(C(=O)Nc2cccnc2)cc1)S(C)(=O)=O do in these assays?
PLAP activator: 2.2*

How did Cc1nc(SCC(=O)c2ccc(F)cc2)n[nH]1 do in these assays?
E coli RNAP: 6.0; TNAP act mid DEA: 1; PLAP activator: 2.3*

Results for COc1cc2c(C(=O)NCc3ccc4c(c3)OCO4)cn(CC(C)C)c(=O)c2cc1OC ?
E coli RNAP: 2.7; TNAP act mid DEA: 0.9; PLAP activator: 0.9

What do the screens show for `Cc1ccc2nc(NC(=O)C(NS(=O)(=O)c3cccc4nsnc34)C(C)C)sc2c1` (configuration not stated)?
PLAP activator: 1.8

Results for N#CC1=C(N)N=C(SCc2ccccc2)C(C(N)=O)C12CCCCC2 (configuration not stated) ?
E coli RNAP: 4.7; TNAP act mid DEA: 0.9; PLAP activator: 1.4

How did CCOc1nc(CC)nc(NC(=O)NS(=O)(=O)c2ccccc2Cl)n1 do in these assays?
E coli RNAP: 4.7; TNAP act mid DEA: 0.9; PLAP activator: 0.9

What do the screens show for `Cc1cn(C2CC3OCC3O2)c(=O)[nH]c1=O` (configuration not stated)?
E coli RNAP: 3.4; TNAP act mid DEA: 0.9; PLAP activator: 0.9

How did Cc1nn(Cc2ccc(Cl)c(Cl)c2)c(C)c1NC(=O)c1cc(-c2ccc3c(c2)OCO3)on1 do in these assays?
E coli RNAP: 5.7; TNAP act mid DEA: 1; PLAP activator: 0.8

Results for COc1ccc(C/C(O)=C(\C#N)c2nc3ccccc3[nH]2)cc1OC ?
E coli RNAP: 4.8; TNAP act mid DEA: 0.9; PLAP activator: 2.7*

What do the screens show for `COc1cccc(C(=O)N2CCN(S(=O)(=O)Cc3ccccc3)CC2)c1OC`?
E coli RNAP: 1.8; TNAP act mid DEA: 0.9

What do the screens show for `Cc1ccc(N2C(=O)c3ccc(C(=O)N4CCN(c5ccccc5F)CC4)cc3C2=O)cc1`?
E coli RNAP: 3.0; TNAP act mid DEA: 1; PLAP activator: 1.2

Results for Cc1ccc(-c2csc(C3C(N)=NC(S)=C(C#N)C34CCCCC4)n2)cc1 (configuration not stated) ?
PLAP activator: 2.4*

Results for Cc1cccc(NC(c2ccc(O)cc2)c2ccc3ccc(C)nc3c2O)n1 (configuration not stated) ?
PLAP activator: 2.8*

What do the screens show for `CC(=O)Nc1ccc(-c2nn[nH]n2)cc1Cl`?
E coli RNAP: 5.8; TNAP act mid DEA: 1; PLAP activator: 0.8

Results for COc1cc(C2c3c(oc4ccccc4c3=O)C(=O)N2c2ccc(C)cn2)ccc1O (configuration not stated) ?
E coli RNAP: 9.5; TNAP act mid DEA: 0.9; PLAP activator: 1.1

What do the screens show for `Cc1nn(Cc2ccc(Cl)c(Cl)c2)c(C)c1NC(=O)c1cn(-c2ccccc2)nc1-c1ccccc1`?
PLAP activator: 2.7*

What do the screens show for `CCOC(=O)CSc1nnc(CSc2nc3sc4c(c3c(=O)[nH]2)CCC4)n1C`?
E coli RNAP: 6.8; TNAP act mid DEA: 0.9; PLAP activator: 1.2

Results for CC(C)N(Cc1nc(-c2ccccc2)no1)C(=O)CN(C)S(=O)(=O)c1ccc(Br)cc1 ?
PLAP activator: 1.3

Results for O=C(Nc1ncn[nH]1)c1ccc(Cl)c(S(=O)(=O)N2CCCCCC2)c1 ?
PLAP activator: 2.1*

Results for Cc1cc2nc(C3CCN(Cc4nnnn4Cc4ccccc4)CC3)[nH]c2cc1C ?
PLAP activator: 2.4*
